# Screening results deposited in PubChem by National Center for Advancing Translational Sciences (NCATS).
# AMA1-RON2 inh: AMA1-RON2 (P. falciparum) interaction inhibition | AlphaScreen AMA1-biotinylated RON2 peptide binding | Potency, µM (top dose mostly 58.2 µM), for the others: top-dose activity change, negative = inhibition, most hits filed as inhibitors | 360,000 compounds, 0.2% hits | AID 720542;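 note: potency is the fitted concentration of half-maximal effect; 0% = vehicle wells and -100% = peptide control; nearly all actives have a fitted effect of over 45% in size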
#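 AMA1 (3D7) with his tag at 25 nM final met compounds first, then biotinylated RON2 peptide at 25 nM; detection used donor plus acceptor beads, 10 µg/mL apiece, read by AlphaScreen after 30 min at room temperature.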
# Shiga toxin inh: inhibitors of Shiga toxin in Vero cells | AID 2315 | Vero cells, Shiga toxin protein synthesis inhibition reporter | 290,000 compounds, 9.2% hits | inhibition, % at 38.7 µM; in the data active = inhibition mostly above about 28%, no sharp cut-off; inactive = mostly below about 43%; note: 0% is about no effect
# Pf growth 48h: P. falciparum growth inhibition at 48 hours (one generation). P. falciparum luciferase growth in erythrocytes, 48 h. Potency, µM (series often up to 28.7 µM), for inactives: top-dose activity change, negative = inhibition, usual class: inhibitors. 310,000 compounds, 5.9% hits; note: potency is the fitted concentration of half-maximal effect; % is set by controls: 0 for no effect and ±100 for the full control effect
#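 Luciferase-expressing P. falciparum in infected erythrocytes (2% hematocrit, 0.1% parasitemia final) in RPMI 1640/0.5% Albumax were exposed to compound for 48 hours at 37 C, 5% CO2; growth read as luminescence.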
# Cycloheximide cs: counter-screen hit for Shiga toxin inhibitors, cycloheximide | 300,000 compounds, 12% hits | max response, % | cell reporter, cycloheximide protein synthesis inhibition counterscreen; in the data active = max response mostly above about 13%, no sharp cut-off; inactive = mostly below about 14%; note: read at 38.3 µM for the half of the compounds with a filed dose; 0% is about no effect
# SARS PLpro yeast: inhibitors of SARS-CoV papain-like protease in yeast; Potency, µM (doses to about 32.9 µM), without a hit: at the top dose activity, positive = growth rescue, usual class: activators; AID 485353; 330,000 compounds, 0.19% hits; S. cerevisiae expressing SARS-CoV PLpro, growth rescue; calls by dose curve; note: potency is the fitted concentration of half-maximal effect; 0% is about no effect; nearly all actives have a fitted effect of over 55% in size
# Pf growth 96h: P. falciparum growth inhibition at 96 hour, primary screen for plastid delayed-death inhibitors; 320,000 compounds, 6.9% hits; P. falciparum luciferase reporter growth, 96 h; AID 504834; Potency, µM (series often up to 28.7 µM), for the others: top-dose activity change, negative = inhibition, actives largely listed as inhibitors; note: potency is the fitted concentration of half-maximal effect; % is set by controls: 0 for no effect and ±100 for the full control effect
#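 Erythrocytes infected with luciferase-expressing P. falciparum were dispensed at 2% hematocrit and 0.05% parasitemia (final), then incubated with compounds 96 hours at 37 C in 5% CO2. Luminescence after detection reagent addition reported growth.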
# * = called active by the depositor; ? = inconclusive; · = no result given; + = active, no number; [ ] = another dose, or the depositor's remark. Sampled rows, rich in hits. Any-hit rate of the full collection: about 19%. Unless noted, calls come from the whole dose curve; as a rule, active = well fitted curve in the direction sought with a large enough effect; inconclusive = small, poorly fitted or top-dose-only effect, or another doubt; inactive = no such curve, though single readings can be large; an effect the other way counts as inactive or inconclusive.
SMILES,AMA1-RON2 inh,Shiga toxin inh,Pf growth 48h,Cycloheximide cs,SARS PLpro yeast,Pf growth 96h
COCCN(Cc1nnc(-c2cccs2)o1)C(=O)CN1C(=O)NC2(CCCCC2)C1=O,39%,·,·,·,1%,·
O=C1CC(C(=O)O)C(c2ccccc2)c2ccccc21 (stereo unspecified),-1%,·,·,·,·,·
CC(/C=N/N1C(=O)CSC1=S)=C\c1ccccc1,54%,14,-7%,-2,0%,11%
CC(=O)c1ccc(-c2c(C)cc3oc(=O)cc(-c4ccccc4)c3c2C)cc1,-17%,+,·,30*,7%,·
C=CCNC(=O)c1ccc(Cn2cc(C(F)(F)F)ccc2=O)cc1,6%,-5,?,0,3%,86%
COC(=O)C1=C(C)NC(=S)NC1c1sccc1C (stereo unspecified),3%,-9,21%,-5,-3%,?
COc1ccc(-c2cc3ccccc3n2CC(O)CN2CCC(C)CC2)cc1 (stereo unspecified),-21%,19,?,5,-7%,41%
O=C(COC(=O)c1n[nH]c(=O)c2ccccc12)Nc1ccccc1F,-1%,·,·,·,?,·
O=C(CSc1ccc(-c2ccccc2)nn1)c1ccccc1,19%,60*,83%,42*,0%,68%
COCCN(CC(=O)Nc1cccc(C)c1C)C(=O)c1cc(-c2ccncc2)nc2ccccc12,8%,·,10µM*,·,4%,8.3µM*
CN1CCN(/N=C/c2ccc(N(c3ccccc3)c3ccccc3)cc2)CC1,-8%,-6,?,1,1%,?
COc1ccc(C(=O)N2CCN(Cc3ccccc3C(F)(F)F)CC2)cc1,?,-11,57%,-6,-2%,-13%
CN(C)c1nc(SCCOC(=O)Nc2ccccc2)nc(N(C)C)n1,23%,-6,?,8,?,-15%
CC(=NNC(=O)c1cccc(S(=O)(=O)N2CCCC2)c1)c1ccccc1,13%[11.6 µM],·,·,·,1%,·
CCCc1nn(C)c(C(=O)Nc2ccc(C)c(C)c2)c1Cl,11%,92*,70%,32*,14%,52%
CC(/C=N/NC(=O)c1cc(-c2cccs2)[nH]n1)=C\c1ccccc1,-3%,10,-13%,9,8%,?
COc1cccc(Cn2cnc3c(NS(=O)(=O)c4ccc(Cl)cc4)c(C)c(C)cc32)c1,7%,3,13µM*,1,0%,4.7µM*
CCC(=O)Nc1sc(C(=O)OC)c(C)c1C(=O)OC,9%,12,6%,-5,11%,14%
COc1cc(/C=N/Nc2nc(C)cc(C)n2)ccc1O,121%,·,·,·,·,·
CCOC(=O)N/N=C/c1ccc(N(CC)CC)cc1O,42%[2.32 µM],62*,?,23*,-21%,4.1µM*
COc1ccc(CNc2ncnc3sccc23)cc1,12%,2,-7%,-2,-19%,-2%
N#Cc1cccc(C(=O)OCC(=O)NC(=O)NC2CCCCC2)c1,1%,·,49%,·,-3%,-15%
C=C(C)CNC(=S)N/N=C(\C)c1ccc(-n2ccnc2)cc1,14%,-10,·,-3,12%,5.9µM*
COc1ccc(OCCN2CCC(C(=O)NC(C)c3cccc4ccccc34)CC2)cc1 (stereo unspecified),0%,·,·,·,·,·
O=C(Nc1cc(S(=O)(=O)N2CCCC2)ccc1Cl)c1cc(F)c(F)c(F)c1F,-3%,·,·,·,-6%,·
SMILES,AMA1-RON2 inh,Shiga toxin inh,Pf growth 48h,Cycloheximide cs,SARS PLpro yeast,Pf growth 96h
N#Cc1ccccc1S(=O)(=O)N1CCC(C(=O)NCc2ccccc2CN2CCCC2)CC1,1%,·,?,·,-1%,6.6µM*
COc1cccc(C=Nc2ccccc2C(=O)Nc2ccccc2)c1O,28%,77*,88%,55*,-15%,126%
Cc1ccc(-n2[nH]c(C)c(/C=N/NC(=O)c3ccc(O)cc3O)c2=O)cc1,-54%,73*,?,25*,0%,?
COc1ccc(/C=C/C(=O)NCc2ccccn2)cc1,12%[2.32 µM],34*,15%,17*,4%,44%
Cn1c(CSCc2ccccc2Cl)nnc1SCC(=O)Nc1nccs1,5%,-7,?,-2,-8%,12µM*
C/C(=N\NC(=O)c1ccccc1)c1ccc(-n2ccnc2)cc1,6%,60*,6%,37*,4%,25%
COCCOc1cc(N(CC(=O)N(C)C)S(=O)(=O)c2ccccc2)c(Cl)cc1Cl,-16%,19,4%,14,1%,12µM*
O=C(COc1ccc(S(=O)(=O)N2CCOCC2)cc1)NC1CCCCC1,-2%,·,?,·,1%,12µM*
CCn1c(SCC(=O)Nc2ccc(C)cc2)nnc1-c1ccccn1,-26%,14,-2%,1,0%,-1%
CCCC(=O)N1CCCC(C(=O)c2cccc(OC(C)C)c2)C1 (stereo unspecified),-9%,·,·,·,·,·
Cc1cc2nc(-c3ccccc3O)[nH]c2cc1C,56%,·,·,·,·,·
CC(C)c1ccc(OCc2ccc(C(=O)O)o2)cc1,-2%,64*,1µM*,35*,2%,244%
O=C(Nc1nnc(-c2ccncc2)s1)C1CCCO1 (stereo unspecified),-16%,35*,46%,17*,3%,·
Cc1nc2c(ccc3nc(NC(=O)c4ccc5c(c4)OCCO5)sc32)s1,0%,43,81%,45*,-8%,?
Cc1cc(NC(=O)COC(=O)c2c(C)nn(Cc3ccccc3)c2C)no1,10%,32,·,2,19%,?
Oc1[nH]c2ccccc2c1N=Nc1ccc(F)cc1,7%,66*,127%,21*,-22%,?
Cc1ccc(S(=O)(=O)Nc2cc(=O)[nH]c(SCC(=O)Nc3cccc(C)c3)n2)cc1,-12%,-9,1.9µM*,-2,-4%,-1%
N=C1C(c2nc3ccccc3s2)=C(O)CN1c1ccccc1,15%,39,29%,33*,0%,13%
Cc1oc(-c2ccccc2Cl)nc1CS(=O)CC(=O)NCc1ccc2c(c1)OCO2 (stereo unspecified),3%,-2,5%,-2,4%,?
Cc1cc(C)cc(NC(=S)NC(=O)C2CC2)c1,11%,-22,?,10,15%,35%
O=C(CSc1nnc(COc2ccc(Cl)cc2)o1)NC1CC2CCC1C2 (stereo unspecified),0%,21,15%,8,1%,-26%
COc1ccc(CCNc2ncnc3cc(OC)c(OC)cc23)cc1OC,-1%,-13,13µM*,-2,1%,-16%
